# Assay results as given in PubChem BioAssay (NCI).
# About 83,000 compounds went through this panel and 20% of them were active in at least one assay; those are over-represented in the sample as a whole.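 A percent growth of 40 corresponds to 60% growth inhibition; 0 means no net growth; -100 means all cells died. Active threshold: below 10.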 Calls of active or inactive are those of the source.
# System: HCT-116 colon
# Assay: NCI-60 one-dose screen, 48 h (100 = growth as untreated, 0 = no growth, -100 = all killed)
# Details: 10 µM unless noted
row,SMILES,growth
1,Cc1cccc2c1NC(=O)C2(c1ccc(O)cc1)c1ccc(O)cc1,68.7% (inactive)
2,Cc1ccc(Cl)cc1Nc1nc(C(F)(F)F)ccc1C(=O)N/N=C/c1cccnc1,25% (inactive)
3,C=CCc1c2c(c(OC)c3ccoc13)C(=O)/C(=C/c1ccccc1OC)O2,21.4% (inactive)
4,COC(=O)c1cc(-c2ccc(S(C)(=O)=O)cc2)[nH]c1N/N=C/c1c(Cl)cccc1Cl,11.4% (inactive)
5,Cn1cc(-c2csc(-c3c[nH]c4ccc(Br)cc34)n2)c2cnccc21,-90.9% (active)
6,O=C(N/N=C/c1ccc(F)cc1)c1ccc(C(F)(F)F)nc1Nc1cccc(C(F)(F)F)c1,10.1% (inactive)
7,N#Cc1c(N)nnn1Cc1cc(=O)oc2c1ccc1ccccc12,106% (inactive)
8,CN(CCOc1ccc(C#N)cc1)CCOc1ccc(C#N)cc1,66.2% (inactive)
9,CCOc1nc(-c2ccccc2)cc2c(O)c(C(=O)NN)[nH]c(=O)c12,102% (inactive)
10,COC(=O)c1c2c(c(C)[n+]([O-])c1C)C(=O)C=C(NCc1ccc(OC)cc1)C2=O,-11.6% (active)
11,CCCCN1C(=O)/C(=c2\sc3n(c2=O)C2C(NN=3)N(CC)C(=O)N2CC)c2ccccc21 (stereo not given),3.15% (active)
12,Nc1ncnc2c1N=C(c1ccc3c(c1)OCO3)CC(c1ccc([N+](=O)[O-])cc1)N2 (stereo not given),66.6% (inactive)
13,COC(=O)c1c2c(c(C)[n+]([O-])c1C)C(=O)C=C(NCc1ccc(Br)cc1)C2=O,-17.2% (active)
14,COc1ccc(C(=S)N2CCN(c3ccccc3Cl)CC2)cc1OC,87.1% (inactive)
15,CCOC(=O)c1nc(Nc2ccc(NC(=O)Nc3ccc(F)cc3)cc2)c2ccccc2n1,101% (inactive)
16,CC(C)n1cnc2c(=S)nc[nH]c21,106% (inactive)
17,COc1cc(-c2cc(-c3ccc(N(C)C)cc3)nc(N3CCC(O)CC3)c2C#N)cc(OC)c1OC,-38.9% (active)
18,O=C(c1ccc(-c2ccccc2)cc1)c1ccc([N+](=O)[O-])cc1,92.6% (inactive)
19,O=C(Nc1cccc([N+](=O)[O-])c1)c1cc2ccccc2cc1O,7.4% (active)
20,O=C1c2cccc(NCCN=Cc3cc(O)ccc3O)c2C(=O)c2c(NCCN=Cc3cc(O)ccc3O)cccc21,-17.3% (active)

row,SMILES,growth
1,CN(Cc1ccc(C(F)(F)F)cc1)CC(O)C(=O)Nc1ccc(Cl)cc1 (stereo not given),-94.3% (active)
2,O=[N+]([O-])c1ccc(N/N=C(/C(=N/Nc2ccc([N+](=O)[O-])cc2)c2ccccc2)c2ccccc2)cc1,51.7% (inactive)
3,Cc1c(-n2nnc(-c3nc4ccccc4s3)c2N)c(=O)n(-c2ccccc2)n1C,103% (inactive)
4,Cc1cc(N)c2cc(NC(=O)/C=C\c3ccccc3Cl)ccc2n1,-73% (active)
5,C=C1C(=O)O[C@H]2[C@H]1CC/C(COC(=O)CCSCCC(=O)OC/C1=C/CC[C@@]3(C)O[C@H]3[C@H]3OC(=O)C(=C)[C@@H]3CC1)=C\CC[C@@]1(C)O[C@@H]21,-60.2% (active)
6,COc1cc(CNS(=O)(=O)c2ccc(C)cc2)ccc1OCc1cn(-c2ccc(Br)cc2)nn1,100% (inactive)
7,CCn1c(SCC(=O)c2ccc(Br)cc2)nnc1-c1ccncc1,105% (inactive)
8,Cc1ccc(-n2c(=S)[nH]c3sc4c(c3c2=O)CCC(=O)C4)cc1,36.2% (inactive)
9,C#Cc1cccc(Nc2ncnc3ccc(-c4cnc(N)nc4)cc23)c1,47.9% (inactive)
10,CCCCN[C@H]1CC[C@@]2(C)[C@@H](CC[C@@]3(C)[C@H]2[C@H](O)C[C@H]2/C(=C(\CCC=C(C)C)C(=O)OC)[C@@H](OC(C)=O)C[C@@]23C)[C@@H]1C,102% (inactive)
11,Fc1cc(F)cc(C(c2c[nH]c3ccccc23)c2c[nH]c3ccccc23)c1,89.8% (inactive)
12,C#CCOc1cccc(Nc2ncnc3c(NC(=O)C=C)cccc23)c1,6.27% (active)
13,COc1cc(CNS(=O)(=O)c2ccc(C)cc2)ccc1OCc1cn(-c2ccc(F)cc2)nn1,83.6% (inactive)
14,CCc1ccc(C(=O)/C=C/C23c4ccccc4C(c4ccccc42)C2C(=O)NC(=O)C23)cc1 (stereo not given),-40% (active)
15,Nc1ncnc2c1N=C(c1ccc(Cl)cc1)CC(c1ccc3c(c1)OCO3)N2 (stereo not given),83.7% (inactive)
16,Cc1ccc(S(=O)(=O)N2CCCC2CO)cc1 (stereo not given),96.8% (inactive)
17,CC(=O)Nc1nc2ccc(NS(=O)(=O)c3cccc4c(N(C)C)cccc34)cc2[nH]1,62.2% (inactive)
18,COC(C(=O)[C@@H](O)[C@@H](C)O)[C@@H]1Cc2cc3cc(O[C@H]4C[C@@H](O[C@H]5C[C@@H](O)[C@H](O)C(C)O5)[C@H](O)C(C)O4)c(C)c(O)c3c(O)c2C(=O)[C@H]1O[C@H]1C[C@@H](O[C@H]2C[C@@H](O[C@H]3C[C@@H](O)[C@H](OC)C(C)O3)[C@@H](O)C(C)O2)[C@H](O)C(C)O1 (stereo not given in full),12.1% (inactive)
19,Cc1nn(-c2ccccc2)c(Oc2ccccn2)c1-c1nc2ccccc2s1,91.5% (inactive)
20,CC(C)(C)n1cc(-c2ccnc(NCCNS(=O)(=O)c3cccc4ccccc34)c2)c(-c2cccc(F)c2)n1,-87.2% (active)
